Measurements taken from PubChem BioAssay.

molecular target: Carbonic anhydrase 2 (Homo sapiens) (UniProt P00918); assay: compounds binding carbonic anhydrase 2 – biochemical, small-molecule microarray, Alexa647-labelled CAII, profiling panel (AID 1122); details: CAII-A647 binding fluorescence, higher = more signal

First: Cc1ccc(S[C@]2(C(=O)NCCCN(C)C)CC(=O)N(C3CCCCC3)[C@@H]2c2ccc(CO)cc2I)cc1
Second: Cc1ccc(S[C@]2(C(=O)NCCN3CCOCC3)CC(=O)N(C3Cc4ccccc4C3)[C@@H]2c2ccc(CO)cc2I)cc1
The composite z-score of the first is lower: 0.442 for the first, 0.576 for the second.

First: O=C1C2C=CC(C(O)C#Cc3ccccc3)N(Nc3ccccc3)C2C(=O)N1c1ccccc1 (stereo unspecified)
Second: O=C1C2C=CC(C(O)C(c3ccccc3)c3ccccc3)N(Nc3ccc([N+](=O)[O-])cc3)C2C(=O)N1c1ccccc1 (stereo unspecified)
The composite z-score of the first is higher: 0.812 for the first, 0.733 for the second.

Compared with `O=C1NC(=O)C2C1C=CC(C(O)C=Cc1ccc([N+](=O)[O-])cc1)N2Nc1ccccn1` (stereo unspecified), `N#Cc1ccc(NN2C(C(O)c3ccc(I)cc3)C=CC3C(=O)N(c4ccccc4)C(=O)C32)cc1` (stereo unspecified) is lower in composite z-score: 0.863 for the first, 0.74 for the second.

Compared with `Cc1ccc(S(=O)(=O)N[C@H]2COC(=O)CC=C[C@H](C)COC(=O)N[C@@H](C)C(=O)CC=C[C@@H]2C)cc1`, `CO[C@@H]1COC(=O)[C@H](C)NC(=O)CC=C[C@@H](C)[C@H](NS(=O)(=O)c2ccc(C)cc2)COC(=O)CC=C[C@@H]1C` is higher in composite z-score: -0.461 for the first, -0.185 for the second.

Compared with `Cc1ccc(N2C(=O)c3ccccc3[C@](C)(C(=O)NCC(C)C)[C@@H]2c2ccc(CO)cc2)nc1`, `Cc1ccc(N2C(=O)c3ccccc3[C@](C)(C(=O)O)[C@@H]2c2ccc(CO)cc2)nc1` is higher in composite z-score: 0.265 for the first, 0.289 for the second.

First: O=C1C2C=CC(C(O)c3ccccc3)N(n3cnnc3)C2C(=O)N1Cc1ccccc1 (stereo unspecified)
Second: CCC#CCN(Cc1ccccc1Br)[C@H](/C=C/c1ccccc1)[C@@H](O)Cc1ccccc1
The composite z-score of the first is higher: 0.565 for the first, -0.225 for the second.

Compared with `COc1cc([C@@H]2N[C@H](C(=O)O)Cc3c2[nH]c2ccccc32)cc(OC)c1OC`, `COC(=O)[C@@]1(Cc2ccc(OC)cc2)[C@H]2c3cc(C(=O)N(C)C)n(CCc4ccc(OC)c(Br)c4)c3C[C@H]2CN1C(=O)c1ccccc1` is higher in composite z-score: -0.0165 for the first, 0.718 for the second.

First: C=CCNC(=O)[C@H]1[C@@H]2C(=O)O[C@@H](c3ccccc3)[C@@H](c3ccccc3)N2[C@@H](c2ccc(O)cc2)[C@]12C(=O)Nc1ccc(C#CCNC(N)=O)cc12
Second: CCOC(=O)C1=CC[C@@H](c2ccc(-c3ccc(OCc4ccccc4)cc3)c(OC)c2)N(S(=O)(=O)c2ccc(C)cc2)[C@H]1c1ccccc1
The composite z-score of the first is higher: 0.78 for the first, 0.469 for the second.

Compared with `CCCC=C(CCC)[C@@H](NC(=O)c1ccccc1)c1ccccc1`, `CCC(=O)[C@]12O[C@@]3([C@@H]4C(=O)OCC[C@@H]41)N(Cc1ccccc1)C(C)=C(C(=O)OC)[C@@H](c1ccccc1)N3C2=O` is higher in composite z-score: -0.247 for the first, 0.463 for the second.

First: CO[C@H]1O[C@H](CO)[C@@H](OC(=O)CCc2ccccc2)[C@@H]2OC(=O)[C@H](Cc3cccc(Br)c3)C/C=C/C[C@@H](Cc3cccc(Br)c3)C(=O)O[C@@H]12
Second: CCOC(=O)[C@H]1C/C=C/C[C@H](C(=O)OCC)C(=O)O[C@H]2[C@@H](OC)O[C@H](CO)[C@@H](OC(=O)Nc3ccc(Br)cc3)[C@@H]2OC1=O
The composite z-score of the first is higher: 0.76 for the first, 0.516 for the second.

Going from `C=CCC(OC(C)=O)[C@@H]1[C@@H](N(Cc2cccc3ccccc23)C(=O)c2ccc(C)cc2)c2cc(OCCCO)ccc2N1C(=O)c1ccc(-c2ccccc2)cc1` (stereo partly specified) to `CCOC(=O)C[C@H]1[C@H](OC(=O)Cc2ccc3c(c2)OCO3)[C@@H](NC(=O)c2ccc3ccccc3c2)c2cc(OCCCO)ccc2N1C(=O)Cc1ccc(OC)cc1`, the composite z-score falls from 0.507 to 0.0553.

Compared with `C[C@@H]1CC[C@H]2C(=O)N3[C@@H](CC[C@@H](C)[C@@H]3c3cccc(N4CCOCC4)c3)C(=O)N2[C@H]1c1cccc(N2CCOCC2)c1`, `C[C@H]1COC(=O)[C@@H]2CCCN2C(=O)[C@@H](C)COC(=O)[C@@H]2CCCN2C1=O` is lower in composite z-score: 0.477 for the first, -0.525 for the second.

First: C[C@@H]1C=CCC(=O)OC[C@H]2O[C@@H](C=C[C@@H]2O)[C@H](C)C=CCC(=O)OC[C@H]2O[C@H]1C=C[C@@H]2O
Second: CO[C@@H]1COC(=O)[C@H](C)NC(=O)CC=C[C@@H](C)[C@H](OC)COC(=O)[C@H](C)NC(=O)CC=C[C@H]1C
The composite z-score of the first is higher: -0.227 for the first, -0.305 for the second.

Compared with `C=C(CCCC)/C(=C/C[C@@H](OC(=O)c1ccncc1)c1cccc(OCCO)c1)c1cc(C(=O)OC)ccc1OC`, `[N-]=[N+]=NCc1ccccc1C[C@@]1(C(=O)O)N=C(c2ccc(OCCCO)cc2)O[C@@H]1c1ccccc1N=[N+]=[N-]` is higher in composite z-score: 0.57 for the first, 0.726 for the second.

Going from `[N-]=[N+]=NCc1ccccc1C[C@]1(C(N)=O)N=C(c2ccc(OCCCO)cc2)O[C@H]1c1ccccc1CN=[N+]=[N-]` to `CCCN1C(=O)[C@@]2(CCS(=O)(=O)c3ccccc3)N=C(c3ccc(OCCCO)cc3)O[C@H]2c2ccccc21`, the composite z-score falls from 0.667 to 0.294.

Going from `CCCCO[C@H]1C[C@H]2C(Br)=C[C@@]1(CO)C(=O)[C@]21CO1` to `CC(C)N1CC=CC23O[C@@H]4/C=C\CCCOC(=O)C4[C@H]2C(=O)N(CCCCCO)[C@@H]3C1=O` (stereo partly specified), the composite z-score rises from -0.548 to 0.945.

First: CCCC[C@@H]1C[C@H]1[C@@H](NC(=O)c1cccs1)c1ccc(Cl)cc1
Second: CO[C@H]1COC(=O)[C@H](CCSC)NC(=O)CC=C[C@@H](C)COC(=O)[C@@H](OCc2ccccc2)C=C[C@@H]1C
The composite z-score of the first is higher: -0.346 for the first, -0.498 for the second.

Compared with `C#CCCCON=C1C[C@@H](O)[C@@H](O)[C@@H]2[C@@H]3C(=O)N(Cc4ccc5c(c4)OCO5)C(=O)[C@@H]3CC[C@H]12`, `COC(=O)c1c(CC[C@@H](CO)NC(=O)N[C@H](Cn2cc(-c3cncn3C)nn2)C(C)C)oc(C(C)=O)c1C(=O)OC` is higher in composite z-score: 0.495 for the first, 0.514 for the second.
